# In PubChem BioAssay (Tox21):
# Results filed as inconclusive are left out. Activity calls are given as the source filed them. Calls come from the whole dose curve; as a rule, active = well fitted cell-killing curve with a large enough effect in the repeat runs; inconclusive = weak or mixed curves, or effect the other way; inactive = flat fitted curve, though single readings scatter.
# Assay: qHTS RealTime-Glo MT Cell Viability Assay in HEK293 cells - 16 hour (AID 1224872); note: nearly all actives have a fitted effect of over 50% in size; for activity change, negative = cytotoxicity: top concentration of the series differs between compounds
# Conditions: RealTime-Glo luminescence; series mostly up to 76.8 µM; activity change, negative = cytotoxicity: at the top concentration
# Source text: National Center for Advancing Translational Sciences [NCATS]
# NIH Chemical Genomics Center [NCGC]
# U.S. Environmental Protection Agency [EPA]
# National Institutes of Environmental Health Sciences [NIEHS]
# National Toxicology Program [NTP]
# U.S. Food and Drug Administration [FDA]
# Measure of cell viability is critical in the cell-base assay. Analysis of cell viability is necessary for the characterization of cell responses to cytotoxic drugs and environmental stress. A RealTime-Glo MT Cell Viability Assay to monitor cell viability in real time of continues cell culture during 40 hours of compound treatment was used to screen Tox21 10K library compounds in Hek293 cells. The RealTime-Glo MT Cell Viability Assay is a nonlytic, homogeneous, bioluminescent method to measure cell viability in real time using a simple, plate-based method. The assay involves adding NanoLuc luciferase and a cell-permeant prosubstrate to cells in culture. Viable cells reduce the proprietary prosubstrate to generate a substrate for NanoLuc luciferase. This substrate diffuses from cells into the surrounding culture medium, where it is rapidly used by the NanoLuc Enzyme to produce a luminescent signal. The signal correlates with the number of viable cells, making the assay well suited for cytotoxicity studies.
# Tox21 Assay Protocol Summary:
# The mixture of Hek293 cell suspension and reagents were dispensed at 600cells/6 ul/well in 1536-well tissue culture treated black solid bottom plates using a Multidrop dispenser. After the assay plates were incubated at a 37 C/5% CO2 incubator for 5 hours, 23 nL of compounds dissolved in DMSO, positive and negative controls was transferred to the assay plate by a pintool work station. The plates were incubated at 37 C for 40 hours. The luminescence intensity were measured at 0h, 8h, 16h, 24h, 32h and 40h time points using ViewLux plate reader during compound treatment.
# % is set by controls: 0 for no effect and ±100 for the full control effect; potency is the fitted concentration of half-maximal effect.
SMILES,"activity change, negative = cytotoxicity",Potency
Clc1cc(Cl)nc(Cl)n1,15.3% (inactive),–
CC(O)c1ccccc1 (stereo not given),20.1% (inactive),–
CC[N+](CC)(CCNC(=O)C(=O)NCC[N+](CC)(CC)Cc1ccccc1Cl)Cc1ccccc1Cl,3.43% [at 35.3 µM] (inactive),–
O=c1cc(-c2ccccc2)oc2ccc3ccccc3c12,-12.3% (inactive),–
O=C(O)CCCCCCCCCCCBr,0.962% (inactive),–
N#CCc1ccc(Cl)cc1Cl,-17.5% (inactive),–
C=C(C)[C@@H]1CCC2=CCC[C@@H](C)[C@]2(C)C1,-1.28% (inactive),–
O=Cc1c2ccccc2c(Cl)c2ccccc12,-14.2% [at 35.3 µM] (inactive),–
CN(C)CCN1C(=O)c2ccccc2N(C)c2ccccc21,0.106% [at 35.3 µM] (inactive),–
CCCCN(CCN(CCCC)C(=O)N1CCOCC1)C(=O)N1CCOCC1,-13.5% [at 35.3 µM] (inactive),–
CC(=O)[C@H]1[C@H](C#N)C[C@H]2[C@@H]3CC=C4C[C@@H](O)CC[C@]4(C)[C@H]3CC[C@@]21C,-32.6% [at 35.3 µM] (inactive),–
O=C(OCC(O)CO)c1ccccc1Nc1ccnc2cc(Cl)ccc12 (stereo not given),–,8.49 µM (active)
O=[N+]([O-])c1ccc(Nc2ccc(Nc3ccccc3)c(S(=O)(=O)O)c2)c([N+](=O)[O-])c1,-0.516% (inactive),–
CO[C@]1(NC(=O)CSC(F)F)C(=O)N2C(C(=O)O)=C(CSc3nnnn3CCO)CO[C@H]21,17.3% [at 35.3 µM] (inactive),–
CC(=O)OCC(=O)NCCCOc1cccc(CN2CCCCC2)c1,1.95% [at 35.3 µM] (inactive),–
CCC1CO1 (stereo not given),3.49% (inactive),–
Cc1ccc(C(C)(C)O)cc1,-9.23% (inactive),–
O=C1c2ccccc2C(=O)c2c(O)c(O)cc(O)c21,-5.24% (inactive),–
OC1(c2ccccc2)CCNCC1,10.5% [at 35.3 µM] (inactive),–
CC=C(Cl)Cl,10.2% (inactive),–

SMILES,"activity change, negative = cytotoxicity",Potency
C=C1CCC2CC1C2(C)C (stereo not given),0% (inactive),–
C[C@]1(Cn2ccnn2)[C@H](C(=O)O)N2C(=O)C[C@H]2S1(=O)=O,6.45% [at 35.3 µM] (inactive),–
O=C(Cn1ccnc1[N+](=O)[O-])NCCO,6.28% [at 35.3 µM] (inactive),–
CN1C[C@H](C(=O)N[C@]2(C)O[C@@]3(O)[C@@H]4CCCN4C(=O)[C@H](Cc4ccccc4)N3C2=O)C[C@@H]2c3cccc4[nH]cc(c34)C[C@H]21,–,23.9 µM (active)
O=C1c2ccccc2C(=O)N1CCc1noc(-c2ccc(CN3CCCCCC3)s2)n1,–,22.5 µM (active)
C[C@@H](O[C@H]1OCCN(Cc2n[nH]c(=O)[nH]2)[C@H]1c1ccc(F)cc1)c1cc(C(F)(F)F)cc(C(F)(F)F)c1,–,19 µM (active)
CC(=O)OCC[N+](C)(C)C,-3.12% [at 35.3 µM] (inactive),–
C(=C\c1ccccc1)/c1ccccc1,5.03% (inactive),–
CCCCCCNC(=O)n1cc(F)c(=O)[nH]c1=O,4.83% [at 35.3 µM] (inactive),–
CC(=O)Oc1ccc([N+](=O)[O-])cc1CCl,–,6.16 µM (active)
C=C(C)C(=O)OCCOCCOC(=O)C(=C)C,3.49% (inactive),–
CC(C)(C)C(=O)C(=O)O,-4.19% (inactive),–
CS(=O)(=O)c1ccc(-c2cn3ccccc3n2)cc1,-29% [at 35.3 µM] (inactive),–
CC(CN(C)C)C(C)(O)Cc1ccc(Cl)cc1 (stereo not given),-4.39% [at 35.3 µM] (inactive),–
O=[N+]([O-])c1ccc(O/N=C/c2cc(Br)c(O)c(Br)c2)c([N+](=O)[O-])c1,–,43.4 µM (active)
Cc1ccc(OC(=O)c2ccccc2O)cc1,-16.5% (inactive),–
Cc1cccc(N(C)C(=S)Oc2ccc3c(c2)CCC3)c1,-13.2% [at 35.3 µM] (inactive),–
CCN(CC)CCNC(=O)COc1ccc(OC)cc1,1.43% [at 35.3 µM] (inactive),–
Cc1ccccc1N=C(N)Nc1ccccc1C,-11.1% (inactive),–
CCCCN(CCCC)C(C(N)=O)c1ccc(OC)cc1 (stereo not given),-18% [at 35.3 µM] (inactive),–
